# Reference: PubChem BioAssay (NCATS)
# Where “and” joins values, the source holds several entries; their conditions need not be identical. Identical values can stand only once. Results filed as inconclusive are left out. Entries that show only a call come without a potency. A structure can be active in one record and inactive in another. Calls of active or inactive are those of the source. Calls come from the whole dose curve; as a rule, active = well fitted curve in the direction sought with a large enough effect; inconclusive = small, poorly fitted or top-dose-only effect, or another doubt; inactive = no such curve, though single readings can be large; an effect the other way counts as inactive or inconclusive.
# Legend:
# [1] = target: Rap guanine nucleotide exchange factor 3 (Homo sapiens) (UniProt O95398); experiment: Confirmatory qHTS for agonist of cAMP-regulated guanine nucleotide exchange factor 3 (EPAC1) (AID 1645881);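 note: EPAC1 catalysed release of BODIPY-GDP from Rap1B seen as fluorescence loss; nearly all actives have a fitted effect of over 75% in size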
# [2] = target: Rap guanine nucleotide exchange factor 4 (Homo sapiens) (UniProt Q8WZA2); experiment: Confirmatory qHTS for agonist of cAMP-regulated guanine nucleotide exchange factor 4 (EPAC2) (AID 1645884);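 note: nucleotide exchange releases bodipy-GDP from Rap1 and this lowers its fluorescence; nearly all actives have a fitted effect of over 65% in size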
# [3] = target: Rap guanine nucleotide exchange factor 4 (Homo sapiens) (UniProt Q8WZA2); experiment: Confirmatory qHTS for antagonist of cAMP-regulated guanine nucleotide exchange factor 4 (EPAC2) (AID 1645885); note: nearly all actives have a fitted effect of over 25% in size; note: potency is the fitted concentration of half-maximal effect
# [4] = target: Rap guanine nucleotide exchange factor 3 (Homo sapiens) (UniProt O95398); experiment: Counterscreen qHTS for antagonist of cAMP-regulated guanine nucleotide exchange factor 3 (EPAC1) (AID 1645888);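 note: fluorescence loss as bound BODIPY-GDP is released from Rap1B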
# In short: (§1)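 Rap1B–BODIPY-GDP (250 nM) with 50 uM GDP; compounds pin-transferred to 9.74 nM–152 uM final (activator) or from 7.32 nM upwards (inhibitor). Fluorescence Ex/Em 480/540 nm read at 5 and 30 min, then after adding cAMP or buffer, at room temperature.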
# [5] = target: Rap guanine nucleotide exchange factor 3 (Homo sapiens) (UniProt O95398); experiment: Counterscreen qHTS for agonist of cAMP-regulated guanine nucleotide exchange factor 3 (EPAC1) (AID 1645889); note: nearly all actives have a fitted effect of over 40% in size; note: potency is the fitted concentration of half-maximal effect
# In short: as §1
# Sequence of Rap guanine nucleotide exchange factor 4 (Homo sapiens) (Q8WZA2 whole entry, looked up): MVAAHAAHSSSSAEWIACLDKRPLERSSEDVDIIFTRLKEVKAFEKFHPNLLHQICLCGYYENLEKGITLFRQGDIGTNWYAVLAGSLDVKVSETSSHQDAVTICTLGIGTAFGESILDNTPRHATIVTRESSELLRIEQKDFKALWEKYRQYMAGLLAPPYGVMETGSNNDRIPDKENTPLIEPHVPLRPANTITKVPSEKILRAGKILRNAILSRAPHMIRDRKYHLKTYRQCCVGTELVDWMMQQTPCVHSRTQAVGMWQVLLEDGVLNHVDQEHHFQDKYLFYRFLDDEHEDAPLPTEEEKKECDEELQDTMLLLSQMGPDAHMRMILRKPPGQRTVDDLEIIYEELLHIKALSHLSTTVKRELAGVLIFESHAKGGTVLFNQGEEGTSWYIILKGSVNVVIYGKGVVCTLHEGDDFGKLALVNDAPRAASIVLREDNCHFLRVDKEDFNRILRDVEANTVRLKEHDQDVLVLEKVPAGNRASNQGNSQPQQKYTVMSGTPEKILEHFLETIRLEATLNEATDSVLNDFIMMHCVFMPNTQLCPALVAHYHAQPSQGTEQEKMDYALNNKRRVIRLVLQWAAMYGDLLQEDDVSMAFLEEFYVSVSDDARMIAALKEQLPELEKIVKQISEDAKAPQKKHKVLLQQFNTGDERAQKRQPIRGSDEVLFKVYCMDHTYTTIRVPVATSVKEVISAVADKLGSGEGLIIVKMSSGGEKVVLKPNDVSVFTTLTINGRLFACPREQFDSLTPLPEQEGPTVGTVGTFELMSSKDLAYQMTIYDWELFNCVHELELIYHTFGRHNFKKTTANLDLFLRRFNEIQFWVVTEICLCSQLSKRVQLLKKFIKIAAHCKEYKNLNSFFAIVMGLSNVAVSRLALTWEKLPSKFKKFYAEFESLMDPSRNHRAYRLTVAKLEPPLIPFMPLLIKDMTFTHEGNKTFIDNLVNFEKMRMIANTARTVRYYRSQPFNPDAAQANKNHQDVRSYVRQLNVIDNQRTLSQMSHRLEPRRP
# Sequence of Rap guanine nucleotide exchange factor 3 (Homo sapiens) (O95398 whole entry, looked up): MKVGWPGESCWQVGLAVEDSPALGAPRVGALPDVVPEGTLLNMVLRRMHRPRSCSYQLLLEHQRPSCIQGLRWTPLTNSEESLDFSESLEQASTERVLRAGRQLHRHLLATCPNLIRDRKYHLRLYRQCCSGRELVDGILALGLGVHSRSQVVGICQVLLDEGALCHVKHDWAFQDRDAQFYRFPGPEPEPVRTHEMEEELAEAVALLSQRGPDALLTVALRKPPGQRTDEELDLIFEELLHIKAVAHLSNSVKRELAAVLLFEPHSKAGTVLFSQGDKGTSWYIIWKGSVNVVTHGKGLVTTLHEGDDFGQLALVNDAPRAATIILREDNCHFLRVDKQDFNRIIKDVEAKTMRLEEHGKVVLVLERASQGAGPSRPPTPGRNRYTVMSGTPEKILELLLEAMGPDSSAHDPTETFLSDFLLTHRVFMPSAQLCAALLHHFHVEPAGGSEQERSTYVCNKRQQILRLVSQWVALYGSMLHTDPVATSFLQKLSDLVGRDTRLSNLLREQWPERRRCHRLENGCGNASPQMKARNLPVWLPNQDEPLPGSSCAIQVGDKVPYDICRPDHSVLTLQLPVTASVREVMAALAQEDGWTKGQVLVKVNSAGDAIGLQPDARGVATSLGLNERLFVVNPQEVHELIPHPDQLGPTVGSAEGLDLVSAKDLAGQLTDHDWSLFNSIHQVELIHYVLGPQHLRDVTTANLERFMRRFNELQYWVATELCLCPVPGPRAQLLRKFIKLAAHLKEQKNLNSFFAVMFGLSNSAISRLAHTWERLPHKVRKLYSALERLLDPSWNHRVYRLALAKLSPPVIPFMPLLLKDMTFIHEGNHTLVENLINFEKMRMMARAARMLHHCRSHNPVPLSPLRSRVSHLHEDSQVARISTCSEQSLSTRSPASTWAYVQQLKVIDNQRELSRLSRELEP
Compound,Potency [1],activation [2],Potency [3],"activity change, negative = inhibition [4]",activation [5],Potency [2],Potency [4],Potency [5],outcome [3]
Cc1oc2c(O)c(O)ccc2c(=O)c1-c1cnn(-c2ccccc2)c1,inactive,"2.28% [at 17.1 µM, percent relative to cAMP agonist control] (inactive)",inactive,-26.8% [at 30.8 µM] (inactive),28.8% [at 30.8 µM] (inactive),,,,
C[C@H]1CN([C@@H](C)CO)C(=O)c2cccc(NC(=O)C3CC3)c2O[C@H]1CN(C)S(=O)(=O)c1ccccc1,inactive,,inactive,,,inactive,inactive,inactive,
CCOC(=O)Cc1nn(Cc2ccc(Cl)cc2)c(=O)c2ccccc12,inactive,,inactive,,,inactive,inactive,inactive,
COc1cc(/C=C2/SC(=S)N(CC(=O)O)C2=O)ccc1OC(=O)c1cccs1,inactive,,inactive,,,inactive,inactive,inactive,
COc1ccc(C(CNC(=O)c2cccc(S(=O)(=O)Nc3ccc(C)cc3)c2)N2CCOCC2)cc1 (stereo not given),inactive,,inactive,,,inactive,inactive,inactive,
COc1cc(/C=C(\C#N)c2nc3ccc(C)cc3[nH]2)ccc1OCc1ccc(C)cc1,inactive,,inactive,,,inactive,inactive,inactive,
CCOC(=O)C1=C(C)NC(C)=C(C(=O)OCC)C1c1ccc([N+](=O)[O-])s1,inactive,,inactive and 42.6 µM (active),,,inactive,inactive,inactive,
Cc1cc2ccccc2n1CCNC(=O)C1CCCCC1,inactive,,95.3 µM (active),,,inactive,inactive,inactive,
C/C(=N\NC(=O)c1ccc(O)cc1)c1cccc(NC(=O)c2ccc(Cl)cc2)c1,inactive,,inactive,,,inactive,inactive,,
CC1CCC(NC(=O)Cn2c3c(c(-c4ccccc4Cl)cc2=O)CCC3)CC1 (stereo not given),inactive,"13.3% [at 17.1 µM, percent relative to cAMP agonist control] (inactive)",inactive,-11.4% [at 30.8 µM] (inactive),6.93% [at 30.8 µM] (inactive),,,,
COc1ccc(/C=C2\Sc3ccc(C(=O)N4CCN(Cc5ccccc5)CC4)cc3N(C)C2=O)cc1OC,inactive,,inactive,,,inactive,inactive,inactive,
NS(=O)(=O)c1ccc(CCNC(=O)Cc2ccc(S(=O)(=O)N3CCCC3)s2)cc1,inactive,"2.8% [at 17.1 µM, percent relative to cAMP agonist control] (inactive)",inactive,7.67% [at 30.8 µM] (inactive),24% [at 30.8 µM] (inactive),,,,
CS(=O)(=O)c1ccc(C(=O)OCc2nnc(-c3ccccc3)o2)cc1[N+](=O)[O-],inactive,,inactive,,,inactive,inactive,inactive,
CC(C)CNc1ncnc2onc(-c3ccc(Cl)cc3)c12,inactive,,inactive,,,inactive,inactive,,
CC(C)c1ccc(C2=CC(c3cccc(Cl)c3)n3ncnc3N2)cc1 (stereo not given),inactive,,,,,inactive,inactive,inactive,inactive [at 12.7 µM]
O=C(NCc1ccco1)c1c2c(nc3ccccc13)CCC2,inactive,"6.94% [at 17.1 µM, percent relative to cAMP agonist control] (inactive)",inactive,-4.49% [at 30.8 µM] (inactive),26.4% [at 30.8 µM] (inactive),,,,
COC(=O)c1nn(-c2ccccc2)c(Sc2ccc(OC)cc2)c1/C=N/O,inactive,"-5.43% [at 17.1 µM, percent relative to cAMP agonist control] (inactive)",inactive,-27.4% [at 30.8 µM] (inactive),23% [at 30.8 µM] (inactive),,,,
COc1ccc(Nc2cc(C(=O)NCCCN3CCN(c4ccccc4F)CC3)c3ccccc3n2)c(OC)c1,inactive,,inactive,,,inactive,inactive,,
CCCCC(CC)C(=O)Oc1ccc(O)c(C(C)(C)C)c1 (stereo not given),inactive,"-3.79% [at 17.1 µM, percent relative to cAMP agonist control] (inactive)",inactive,0.29% [at 30.8 µM] (inactive),-16.7% [at 30.8 µM] (inactive),,,,
COc1cccc(C2CC(c3cccs3)=NN2C(=O)c2ccco2)c1O (stereo not given),inactive,"3.1% [at 17.1 µM, percent relative to cAMP agonist control] (inactive)",inactive,-12.7% [at 30.8 µM] (inactive),8.43% [at 30.8 µM] (inactive),,,,
Cc1ccc(SCC(=O)OCC(=O)N(C)CC(=O)Nc2ccc(F)cc2)cc1C,inactive,"5.96% [at 17.1 µM, percent relative to cAMP agonist control] (inactive)",inactive,-28.7% [at 30.8 µM] (inactive),26.8% [at 30.8 µM] (inactive),,,,
COc1ccc(Nc2nnc(-c3ccc(O)cc3)c3ccccc23)cc1,inactive,"5.03% [at 17.1 µM, percent relative to cAMP agonist control] (inactive)",inactive,-17.5% [at 30.8 µM] (inactive),26.4% [at 30.8 µM] (inactive),,,,

Compound,Potency [1],activation [2],Potency [3],"activity change, negative = inhibition [4]",activation [5],Potency [2],Potency [4],Potency [5],outcome [3]
O=C(Cc1ccc(Cl)cc1)N/N=C/c1ccc(O)c(O)c1,inactive,,inactive,,,inactive,inactive,inactive,
O=C1NC(=O)C(=Cc2ccccc2[N+](=O)[O-])S1,inactive,"5.36% [at 17.1 µM, percent relative to cAMP agonist control] (inactive)",inactive,0.254% [at 30.8 µM] (inactive),,,,,
Cc1ccccc1NC(=O)c1sc2nc(-c3cc4ccccc4oc3=O)[nH]c(=O)c2c1C,inactive,,,,,inactive,inactive,,inactive; activator; fitted 0.8492 uM [at 12.7 µM]
COc1ccccc1-n1c(C)c(C(=O)O)c2cc(OC)c3ccccc3c21,inactive,,47.8 µM (active),,,inactive,inactive,inactive,
CN(c1ccccc1)c1ccc(/C=C(\CCC(=O)O)c2nc3ccccc3s2)cc1[N+](=O)[O-],inactive,,inactive,,,inactive,inactive,inactive,
CCOc1cccc(CNc2ccc(O)cc2)c1OCc1ccccc1Cl,inactive,,inactive,,,inactive,inactive,44.7 nM (active) and 79.4 µM (active),
Cc1ccc(Cl)cc1NS(=O)(=O)c1ccccc1,inactive,"2.77% [at 17.1 µM, percent relative to cAMP agonist control] (inactive)",inactive,0.85% [at 30.8 µM] (inactive),7.24% [at 30.8 µM] (inactive),,,,
O=C(NCc1cccc(Cl)c1)c1ccc(S(=O)(=O)Nc2cccc(C(F)(F)F)c2)cc1,inactive,,inactive,,,inactive,inactive,inactive,
CCN=C1S/C(=C\c2ccc(-c3cccc(C(=O)O)c3)o2)C(=O)N1CC,inactive,,inactive,,,inactive,inactive,inactive,
COc1ccc(/C=C2/SC(=O)N(CCC(=O)Nc3ccc(S(=O)(=O)Nc4nccs4)cc3)C2=O)cc1,inactive,,inactive,,,inactive,inactive,inactive,
COc1ccccc1C(=O)Nc1nnc(SCc2cc(=O)c3ccccc3[nH]2)s1,inactive,,,,,inactive,inactive,inactive,inactive [at 12.7 µM]
Brc1ccc(/C=N/Nc2nc3ccccc3o2)cc1,inactive,,inactive,,,inactive,inactive,inactive,
O=C(O)C/C(=C\c1cc(Cl)c2c(c1)OCO2)c1nc2ccccc2s1,inactive,"-1.81% [at 17.1 µM, percent relative to cAMP agonist control] (inactive)",inactive,-1% [at 30.8 µM] (inactive),-1.83% [at 30.8 µM] (inactive),,,,
CCOC(=O)C1=C(CC)OC(N)=C(C#N)C1c1ccc(F)cc1F (stereo not given),inactive,,inactive,,,inactive,inactive,inactive,
O=C(C=Cc1ccccc1)c1c[nH]c2ccccc2c1=O,inactive,"5.37% [at 17.1 µM, percent relative to cAMP agonist control] (inactive)",inactive,-25.8% [at 30.8 µM] (inactive),9.21% [at 30.8 µM] (inactive),,,,
CCc1ccc2c(c1)NC(=O)C2(C)Cc1ccccc1OC (stereo not given),inactive,,inactive,,,inactive,inactive,inactive,
COC(=O)c1c(SC)nc2ccccc2c1OCc1ccc(C)cc1,inactive,,inactive,,,inactive,inactive,17.8 µM (active),
O=C1C=CC(c2ccccc2)(c2ccccc2)CC1,inactive,"8.73% [at 17.1 µM, percent relative to cAMP agonist control] (inactive)",inactive,-3.3% [at 30.8 µM] (inactive),29.7% [at 30.8 µM] (inactive),,,,
O=C(N[C@H](Cc1ccc(Cl)cc1)C(=O)O)OCC1c2ccccc2-c2ccccc21,inactive,"-11.8% [at 17.1 µM, percent relative to cAMP agonist control] (inactive)",inactive,-5.81% [at 30.8 µM] (inactive),8.84% [at 30.8 µM] (inactive),,,,
CCCCN(Cc1ccccc1)C(=O)c1oc(=O)c2ccccc2c1-c1ccc(C)cc1,inactive,,inactive,,,inactive,inactive,inactive,
CN1CCN(C(=O)c2ccc(COc3ccc(C(C)(C)C)cc3)o2)CC1,inactive,"8.37% [at 17.1 µM, percent relative to cAMP agonist control] (inactive)",inactive,8.52% [at 30.8 µM] (inactive),9.82% [at 30.8 µM] (inactive),,,,
